PKM2 inhibitor: PKM2 (human) enzyme inhibition | P14618 | purified PKM2, ATP generation, Kinase-Glo luminescence | Potency, µM (titrated, usually from 57.5 µM), inactives show at the top dose activity change, negative = inhibition, most hits filed as inhibitors | 260,000 compounds, 0.058% hits | AID 1634; further: potency means the concentration at half of the fitted maximal effect; nearly all actives have a fitted effect of over 60% in size
Target sequence (P14618 whole entry, looked up): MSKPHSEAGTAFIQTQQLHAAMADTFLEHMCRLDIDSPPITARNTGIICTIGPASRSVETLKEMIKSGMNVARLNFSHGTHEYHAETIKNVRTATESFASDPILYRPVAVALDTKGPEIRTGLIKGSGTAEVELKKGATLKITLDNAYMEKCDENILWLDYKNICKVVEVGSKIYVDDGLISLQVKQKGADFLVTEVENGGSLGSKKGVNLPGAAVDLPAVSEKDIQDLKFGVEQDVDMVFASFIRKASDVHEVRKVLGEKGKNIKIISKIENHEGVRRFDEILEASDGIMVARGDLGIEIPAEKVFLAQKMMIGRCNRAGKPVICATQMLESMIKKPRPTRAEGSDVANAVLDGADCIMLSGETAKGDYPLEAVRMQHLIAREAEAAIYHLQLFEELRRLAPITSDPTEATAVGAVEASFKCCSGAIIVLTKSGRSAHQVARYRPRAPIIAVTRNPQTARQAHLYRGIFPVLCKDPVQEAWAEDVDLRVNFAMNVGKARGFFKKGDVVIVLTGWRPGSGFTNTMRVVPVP
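Enzyme run at intermediate activity with final 0.1 mM ADP, 0.5 mM PEP (50 mM imidazole pH7.2, 50 mM KCl, 7 mM MgCl2), incubated 1 h at r.t. ATP formed read by Kinase-Glo luminescence, normalized to no-enzyme (full inhibition) and uninhibited wells.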
PKM2 inh dose: confirmation of human pyruvate kinase M2 inhibitors, concentration-response. shares compounds with PKM2 inhibitor. 55 compounds, 50% hits. AID 2263. purified hPK-M2, Kinase-Glo ATP luminescence, 1 h. Potency, µM (doses to about 57.5 µM), inactives show at the top dose activity change, negative = inhibition, usual class: inhibitors
FLuc counter: firefly luciferase inhibition counter-screen | shares compounds with PKM2 inhibitor | Kinase-Glo firefly luciferase, luminescence, 8 min | Potency, µM (top dose mostly 57.5 µM), for the others: at the highest dose activity, negative = inhibition, actives largely listed as inhibitors | 55 compounds, 30% hits | AID 2265
PKM2 LDH couple: PKM2 (human) inhibition, NADH coupled readout; AID 2267; Potency, µM (titrated, usually from 57.5 µM), inactives show at the top dose activity change, negative = inhibition, actives largely listed as inhibitors; 55 tested, under 10 active; shares compounds with PKM2 inhibitor; purified hPK-M2, LDH-coupled NADH fluorescence kinetic
* = called active by the depositor; ? = inconclusive; / = no result shown; [ ] = dose if it differs, or a comment. The full list was thinned out, with hits kept by preference. The call rests on the fitted dose curve; in most records, active means well fitted curve in the direction sought with a large enough effect; inconclusive means small, poorly fitted or top-dose-only effect, or another doubt; inactive means no such curve, though single readings can be large; an effect the other way counts as inactive or inconclusive.

SMILES	PKM2 inhibitor	others
COc1c(O)c(O)cc2c1oc1c3cc(C)ccc3oc(=O)c21	46%
Cc1ccc(Nc2c(-c3ccsc3)nc3c(C)cccn23)cc1	/	PKM2 inh dose=8%;FLuc counter=-1%;PKM2 LDH couple=?
Cc1cccc2sc(NS(=O)(=O)c3ccccc3)nc12	33%
Cc1ccccc1-c1ncc(CN2CCC(CO)(CCCc3ccccc3)CC2)cn1	131%
CN(Cc1ccon1)Cc1cn(C)nc1-c1cccc(Cl)c1	10µM*	PKM2 inh dose=6%;FLuc counter=-1%;PKM2 LDH couple=-9%
COCC(C)n1c(SCC(=O)N(C)C2CCS(=O)(=O)C2)nc2ccccc2c1=O (stereo unspecified)	30%
COC(=O)Nc1ccc(C)c2nsnc12	35%
Cc1ccc(-c2cc(C(=O)Nc3ccccn3)c3ccccc3n2)o1	33%
Cc1occc1C(=O)N/N=C/c1ccc(N(C)C)cc1	14µM*
Cc1[nH]n(-c2ccccc2)c(=S)c1C=Nc1ccc([N+](=O)[O-])cc1	11µM*
CC(N)(C(=O)O)c1cccc(OCc2cccc(Cl)c2)c1 (stereo unspecified)	-8%
c1cc2c(cc1C1=NNC(=NC3CC3)SC1)OCCO2	14µM*
O=C(CCn1cnc2ccccc21)N=Nc1c(O)[nH]c2ccccc12	44%
Cn1c(=O)oc2cc(S(=O)(=O)Nc3cccc4c3CCCC4)ccc21	34%
COc1ccc(C(=O)N=c2nc3ccccn3s2)cc1	7.9µM*	PKM2 inh dose=13µM*;FLuc counter=5.2µM*;PKM2 LDH couple=-5%
c1cc(-c2nnc(-c3ccncc3)o2)ccn1	72%
COc1ccc2nc(NC(=O)c3ccoc3C)sc2c1	16µM*
COc1ccc2nc(NC(=O)CCNC(=O)c3ccccc3Cl)sc2c1	0%
Cc1cc(C)nc(N2CCN(S(=O)(=O)c3ccc(F)cc3)CC2)n1	41%
Cc1ccc(C)c(S(=O)(=O)N2CCN(C(=O)CSc3ccccc3F)CC2)c1	36%
CCOc1ccc2nc(SCC(=O)Nc3cc(C)on3)c(C)cc2c1	53%
Cc1c(CCC(=O)NC2CC2)c(=O)oc2cc(O)ccc12	35%
Cc1ccc(NS(=O)(=O)c2c(C)nc3sccn3c2=O)c(C)c1	55%
COc1ccc(S(=O)(=O)Nc2ccc(S(=O)(=O)Nc3nccs3)cc2)cc1	96%
CCOC(Cn1ccc(=O)[nH]c1=O)OCC	-7%
SMILES	PKM2 inhibitor	others
Cc1ccc(-c2nn(-c3ccccc3)cc2C2SCC(=O)N2Cc2ccccc2)o1 (stereo unspecified)	40%
CC(C)(C)CN1CCNC(=O)C1CC(=O)NCCc1ccccc1F (stereo unspecified)	55%
O=[N+]([O-])c1ccc2nc(NS(=O)(=O)c3ccc(F)cc3)sc2c1	33%
CC1(C)CC(=O)C2=C(C1)O[C@@]1(c3ccsc3)Cc3cc(C#N)ccc3C2O1	40%[11.5 µM]
O=C(NCc1cccs1)c1cc2ccccc2o1	0%
COc1ccc2[nH]c(=O)c(-c3noc(-c4ccccc4)n3)cc2c1	109%
Cc1ccc(NS(=O)(=O)c2c(C)nc3sccn3c2=O)cc1C	81%
COc1ccc(NC(=O)/C(Cl)=C(/Cl)S(=O)Cc2ccccc2Cl)cn1 (stereo unspecified)	41%
COc1ccc(S(=O)(=O)N2CCN(C(=O)C3CCCO3)CC2)cc1 (stereo unspecified)	49%
CCOc1ccc(NS(=O)(=O)c2ccc(NC(=O)c3cccnc3)c(OC)c2)cc1	31%
CNC(=O)C1CCN(S(=O)(=O)c2c(C)noc2/C=C/c2cccc(OC)c2)CC1	33%
COc1ccc(N2C(=O)CC(Sc3ccccc3C(=O)O)C2=O)c([N+](=O)[O-])c1 (stereo unspecified)	63%
Cc1ccc(Nc2c(-c3ccc(C)o3)nc3cccc(C)n23)cc1	/	PKM2 inh dose=14%;FLuc counter=0%;PKM2 LDH couple=6.5µM*
CC(=O)N1N=C(c2ccc(C)cc2)CC1c1ccc2c(c1)OCO2 (stereo unspecified)	50%
COc1ccc(CN(C(=O)/C=C/c2ccco2)C2CCS(=O)(=O)C2)cc1 (stereo unspecified)	42%
CN(C)c1ccc(/C=N/NC(=O)c2ccccc2O)o1	56%
Cn1ncc(Cl)c1C(=O)N1CCC(Cc2ccccc2)CC1	60%
N#C/C(=C\Nc1ccc(Cl)cc1)S(=O)(=O)c1ccccn1	53%
CC(=O)CC1(OC(C)=O)C(=O)N(C)c2ccccc21 (stereo unspecified)	34%
O=S(=O)(/N=C(/Nc1ccc(Cl)cc1Cl)c1ccccc1)c1cccs1	87%
Cc1ccc(Nc2c(-c3ccsc3)nc3cccc(C)n23)cc1	/	PKM2 inh dose=4%;FLuc counter=-4%;PKM2 LDH couple=?
COc1ccccc1C(=O)Nc1nc2ccccc2[nH]1	16µM*
Cc1ccc2c(c1)C(N1CCCC1=O)CC(c1ccco1)N2 (stereo unspecified)	14µM*
CNc1c([N+](=O)[O-])cnn1-c1ccc(C)cc1	48%
COc1ccc(NC(=O)c2[nH]c(C)c(C(C)=O)c2C)cc1	39%
SMILES	PKM2 inhibitor	others
C/C(=N\NC(=O)C1CCCN(S(=O)(=O)c2ccccc2)C1)c1ccccn1 (stereo unspecified)	2%
Cc1cc(NC(=O)CSc2nc3c(C)cccc3cc2C#N)no1	45%
Cc1ccc(C(=O)N2CC(=O)NC(=O)C2)cc1	-3%
Cc1ccc(-n2nnc(-c3nccn3C)n2)cc1	16µM*
Cc1ccsc1/C=N/Nc1nc(=O)[nH]nc1C	14µM*
c1coc(CN(Cc2ccco2)c2ncnc3c2oc2ccccc23)c1	31%
COC(=O)C1=C(C(=O)OC)C(c2ccccc2O)c2sc(=O)[nH]c2S1 (stereo unspecified)	58%
CC(=O)Oc1ccc(N(C(C)=O)S(=O)(=O)c2cccs2)c2ccccc12	35%
O=C(CSc1nncc2ccccc12)Nc1cccc(O)c1	51%
Cc1ccc(-c2cc(C(=O)N3CCN(c4ncccn4)CC3)c3cc(Br)ccc3n2)o1	91%
COc1cccc(-c2nnc(SCC(=O)Nc3cc(C)on3)o2)c1	42%
COc1cc(/C=N\Nc2nc(-c3ccc(C)cc3)c(NC(C)=O)s2)ccc1O	72%
COc1cccc(NC(=O)CN(C2=NC3CS(=O)(=O)CC3S2)c2cccc(C)c2)c1 (stereo unspecified)	32%
C/C=C/C=C\C(=O)Nc1cccc(C2=NOC3(C2)C[C@@H](C(N)=O)N(C(=O)c2cc([N+](=O)[O-])cc([N+](=O)[O-])c2C)C3)c1 (stereo partly specified)	37%
CC1(C)SC(=S)N(c2ccccc2)C1/[N+]([O-])=C/c1cccc([N+](=O)[O-])c1 (stereo unspecified)	33%
O=C(/C=C\c1ccc(-c2ccccc2)o1)c1ccccc1	35%
COc1ccc(CNC(=O)C2CCN(S(=O)(=O)c3ccc(Br)s3)CC2)cc1	43%
CCC(OC(=O)c1nsc(Cl)c1Cl)C(=O)NC(C)(C)CC (stereo unspecified)	95%
Nc1cnn(Cc2ccccc2F)c1	31%
COC(=O)C1=C(C)N(Cc2ccco2)C(=O)N[C@H]1c1cccc(C(F)(F)F)c1	43%
